From PubChem BioAssay (NCI)
Compounds without any hit were thinned out: in the full panel of roughly 83,000, 20% have a hit.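 Activity criterion: percent growth below 10, measured after cells in 96-well plates were exposed to a single compound concentration for 48 hours.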 Calls of active or inactive are those of the source.

Each molecule was assayed on OVCAR-8 ovarian (assay: NCI-60 one-dose screen, 48 h (100 = growth as untreated, 0 = no growth, -100 = all killed)). Settings: 10 µM unless noted.
Protocol: Growth inhibition of the OVCAR-8 human tumor cell line is measured as a screen for anti-cancer activity. Cells are grown in 96 well plates and exposed to the test compound for 48 hours. Compounds are tested at a single concentration, which is 10^-5 M for most compounds. The reported endpoint is percent growth (GI% or GIPRCNT), where numbers from 0 - 100% represent growth inhibition, and numbers from -100% - 0 represent cell death. For example, a value of 40 represents 60% growth inhibition. A value of 0 means no net growth occurred over the course of the experiment. A value of -40 indicates 40% of cells at the beginning of the experiment died by the end of the experiment. A value of -100 means all cells are dead at the end of the experiment.
NCI-60 Human Tumor Cell Lines Screen was performed using the standard one-dose NCI protocol, which is described in more detail at https://dtp.cancer.gov/discovery_development/nci-60/default.htm.
Compounds with GIPRCNT values below 10 were considered active. Activity score was based on GIPRCNT using the following formula: […]
Score is 0 for GIPRCNT values of 100 or above, 50 for GIPRCNT values of 0, and 100 for GIPRCNT values of -100.

Compound	growth
COc1ccc2cc(-c3cc(OC)c(OC)c(OC)c3)c(=O)oc2c1	82.8% (inactive)
COc1ccc(Cl)cc1NC(=O)C(Br)C(Br)C(=O)O (stereo not given)	45.3% (inactive)
CC(C)(C)CC(C)(C)Nc1c(-c2ccncc2)nc2cnccn12	95.6% (inactive)
O=C1CC(N2C(=O)/C(=C/C(Cl)=C\c3ccc([N+](=O)[O-])cc3)SC2=S)C(=O)N1c1ccc(O)cc1 (stereo not given)	11.6% (inactive)
COc1ccc2oc3c(C)c4c(c(C)c3c2c1)C(=O)N(Cc1ccccc1)C4=O	91.2% (inactive)
COc1cc(N=Nc2cc(Cc3ccc(N(C)C)cc3)c(N)cc2N(C)C)c2ncccc2c1	-37% (active)
COc1ccc(NC(=O)CSc2nc(C)c(C(C)=O)n2-c2ccc(Cl)cc2)cc1	88.7% (inactive)
O=C(NC(Cc1nnc2n(Cc3ccccc3)c(=O)c3c4c(sc3n12)CCCC4)c1ccc(Cl)cc1)c1ccccc1 (stereo not given)	91.3% (inactive)
CCc1ccccc1-n1c(-c2ccc(Cl)cc2)cc(-c2ccc(Cl)cc2)c(C#N)c1=O	88.9% (inactive)
CCN(CC)CCCCCCNc1cc(OC)c(Cl)c2cccnc12	84.9% (inactive)
O=C1/C(=C/c2ccc(F)cc2)C=C(c2ccccc2)N1CCc1ccccc1	45.6% (inactive)
Cc1ccc(-c2cc3c(cc2O)C2CCCCC2(N2CCOCC2)O3)cc1 (stereo not given)	102% (inactive)
CNC(=O)CCN1CCN(CC/C=C2\c3ccccc3Sc3ccc(Cl)cc32)CC1	88.5% (inactive)
O=C(CCCCCCN1CC(=O)N2[C@@H](c3ccccc3Cl)c3[nH]c4ccccc4c3C[C@H]2C1=O)NO	49.6% (inactive)
COc1ccccc1N1C(=O)/C(=C/C2=Cc3ccccc3OC2)SC1=S	102% (inactive)
COc1ccc(-c2c(N)n[nH]c2-c2ccc(Cl)cc2O)cc1OC	87.1% (inactive)
Clc1cccc(Cl)c1/C=C/c1cc(/C=C/c2c(Cl)cccc2Cl)[nH]n1	31.1% (inactive)
N#Cc1c(N2CCNCC2)nc2sc3cc(Cl)c(Cl)cc3n2c1=N	94.5% (inactive)
COc1ccc(C(=O)/C=C/c2c(C(F)(F)F)nc3sccn23)cc1OC	18.6% (inactive)
CC(C)(C)C(CCc1ccc(Cl)cc1)N1CCN(C2CCCCC2)CC1 (stereo not given)	60.3% (inactive)

Compound	growth
COc1cccc(-c2nn(-c3ccccc3)cc2-c2ccnc(NCCCNC(=O)c3cccc(C(F)(F)F)c3)c2)c1	22.4% (inactive)
CC(C)(C)n1cc(-c2ccnc(NCCCNS(=O)(=O)c3ccccc3)c2)c(-c2ccccc2)n1	68.9% (inactive)
CCCCCCCC/C=C\CCCCCCCCOc1ccccc1CC(=O)NCC[N+](C)(C)C	64.4% (inactive)
CCCCCCCOc1c(OC)cc(C2CC(=O)Nc3c2c(C)nn3-c2nc3ccccc3[nH]2)cc1OC (stereo not given)	-19.4% (active)
CCCCn1c(=O)c2c(nc3n2CCCN3CCc2ccc(OCC(=O)NCCN(CC)CC)cc2)n(CCCC)c1=O	60.8% (inactive)
O=C(NCCCNc1cc(-c2cn(-c3ccccc3)nc2-c2cccc(O)c2)ccn1)c1ccc(F)cc1	36.1% (inactive)
CC(CN1CCCCC1)C(=O)c1ccccc1 (stereo not given)	102% (inactive)
O=C1Nc2ccc(F)cc2C12Nc1cc(Cl)ccc1S2 (stereo not given)	96.9% (inactive)
CCN(CC)CCn1nc2c3c(cccc3c1=O)-c1ccccc1-2	23.3% (inactive)
COc1ccc(-c2nc3c(N)c(CO)c(C)nc3o2)cc1	110% (inactive)
O=C(CCCCCCSc1nc(-c2ccccc2)cc(-c2ccc(Cl)cc2)n1)NO	8.67% (active)
Cc1cc(C)c2c(-c3nnc(N)s3)cc(=O)oc2c1	102% (inactive)
CCSC1=NC2C(N(CC)C(=O)N2CC)N1/N=C/C=C/c1ccccc1[N+](=O)[O-] (stereo not given)	8.6% (active)
CCCCCCCCCCCCCCCCCCOc1ccccc1CC(=O)OCCC[N+](C)(C)C	43.8% (inactive)
NC(=O)c1ccc[n+](Cc2ccc(Cl)cc2Cl)c1	99.5% (inactive)
COc1ccc2[nH]c(O)c(/C=c3/cc4c(c(-c5cc(OC)c(OC)c(OC)c5)n3)=Nc3ccccc3-4)c2c1	42% (inactive)
O=C(Cc1ccc(F)c(F)c1)Nc1cc(C2(C(F)(F)F)CC2)nn1Cc1ccccc1	6.55% (active)
CCOC(=O)c1csc(NC(=O)COc2cccc(/C=C3\Oc4cc(OC)ccc4C3=O)c2)n1	74.2% (inactive)
CCN1C(=O)N(CC)C2Nn3c(s/c(=C\c4ccc(Cl)cc4Cl)c3=O)=NC21 (stereo not given)	36.1% (inactive)
COc1ccc(-c2csc(C3=C(O)CN(CCCN4CCCC4=O)C3=N)n2)cc1OC	94.6% (inactive)
